# In PubChem BioAssay (Tox21):
# Inconclusive results are not listed. Entries that show only a call come without a potency. The source made the active and inactive calls. Calls follow the shape of the full dose curve.
# Assay: p53 small molecule agonists, cell-based qHTS assay with human liver microsomes (AID 1963577);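 also: p53 response element beta-lactamase reporter cells with liver microsomes plus NADPH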
# Procedure, shortened: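 HLM-supplemented p53RE-bla reporter assay: 16 h compound exposure at 37 C, microsomes and NADPH each 0.5 mg/mL final, read by fluorescence intensity.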
SMILES,Potency,activation
O=C1[C@H]2CCCC[C@H]2C(=O)N1CCCCN1CCN(c2nsc3ccccc23)CC1,inactive,–
CC(C)(C)C1CCC(=O)CC1,inactive,–
CN(C)CCC[C@@]1(c2ccc(F)cc2)OCc2cc(C#N)ccc21,inactive,–
NC1[C@H]2CN(c3nc4c(cc3F)c(=O)c(C(=O)O)cn4-c3ccc(F)cc3F)C[C@@H]12 (some centres not stated),inactive,–
CN[C@@H]1[C@H](O)[C@H](NC)[C@H]2O[C@@]3(O)C(=O)C[C@@H](C)O[C@H]3O[C@@H]2[C@H]1O,inactive,–
CC(C)(O)C(=O)c1ccccc1,inactive,–
CCCCCCCCCCCCCCCCCCOCCO,–,4.4% [at 13.5 µM] (inactive)
N=C1C=CC(=C(c2ccc(N)cc2)c2ccc(N)cc2)C=C1,inactive,–
CCCOC(=O)c1ccc(N)cc1,inactive,–
CC(C)=CCOC(=O)c1ccccc1,inactive,–
CC(C)C(=O)Nc1cccc(C(F)(F)F)c1,inactive,–
C=Cc1ccccc1,inactive,–
NCC(=O)O,–,0.573% [at 13.5 µM] (inactive)
C/C=C\C/C=C/CCCCCCCCOC(C)=O,inactive,–
CC(=O)CC(=O)OC(C)(C)C,inactive,–
COc1cc(C(=O)NS(=O)(=O)c2ccccc2C)ccc1Cc1cn(C)c2ccc(NC(=O)OC3CCCC3)cc12,inactive,–
CCC(CO)(CO)COCC(CC)(CO)CO,inactive,–
NC(=O)C(=O)N/N=C/c1ccc([N+](=O)[O-])o1,inactive,–
C=C1C(CCl)(CCl)C2(Cl)C(Cl)C(Cl)C1(Cl)C2(Cl)Cl (configuration not stated),inactive,–
C1COC(NC(C2CC2)C2CC2)=N1,inactive,–
COc1cc(NS(=O)(=O)c2ccc(N)cc2)nc(OC)n1,inactive,–

SMILES,Potency,activation
CCOc1ccccc1N,inactive,–
O=C(CCCCC(=O)Nc1c(I)cc(I)c(C(=O)O)c1I)Nc1c(I)cc(I)c(C(=O)O)c1I,inactive,–
Cc1ccsc1/C=C/C1=NCCCN1C,inactive,–
Cc1cccc(C)c1OCC(=O)N[C@@H](Cc1ccccc1)[C@@H](O)C[C@H](Cc1ccccc1)NC(=O)[C@H](C(C)C)N1CCCNC1=O,inactive,–
O=C(O)Cc1cn(-c2ccccc2)nc1-c1ccc(Cl)cc1,inactive,–
CN1CCN(CCCN2c3ccccc3Sc3ccc(C(F)(F)F)cc32)CC1,inactive,–
Cc1cc(SC2=C(O)C[C@@](CCc3ccc(N)cc3)(C(C)C)OC2=O)c(C(C)(C)C)cc1CO,inactive,–
CC(C(=O)O)c1cccc(Oc2ccccc2)c1 (configuration not stated),inactive,–
CN(C(=O)C(Cl)Cl)c1ccc(OC(=O)c2ccco2)cc1,inactive,–
CC(CCl)OC(C)CCl (configuration not stated),inactive,–
CCC1CO1 (configuration not stated),inactive,–
CN(C)CCOC1=Cc2ccccc2Sc2ccc(Cl)cc21,inactive,–
CC1(N)CCC(C(C)(C)N)CC1 (configuration not stated),inactive,–
CC(=O)Nc1cccc(C)c1,inactive,–
CCOC(=O)C(=O)CCc1ccccc1,inactive,–
CCOC(=O)C1=NOC(c2ccccc2)(c2ccccc2)C1,inactive,–
C=CC(C)(CCC=C(C)C)OC(=O)C(C)C (configuration not stated),inactive,–
O=C(O)CCNC(=O)c1ccccc1,inactive,–
COc1ccccc1N1CCN(CCCNc2cc(=O)n(C)c(=O)n2C)CC1,inactive,–
CCN(CC)C(=O)N(CC)CC,inactive,–
CC1OCCC1=O (configuration not stated),inactive,–
